The structures appear in SMILES notation. The panel holds about 83,000 compounds, 20% with a hit somewhere; the sample as a whole holds those more often.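 Cells were grown in 96-well plates and exposed to the test compound at a single concentration for 48 hours; results are reported as percent growth, with values below 10 considered active.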 Calls of active or inactive are those of the source.

The assay has as its system HOP-62 NSCLC. As to the kind of experiment: NCI-60 one-dose screen, 48 h (100 = growth as untreated, 0 = no growth, -100 = all killed). Particulars: 10 µM unless noted.
For `COc1cc2c(c(OC)c1OC)C(=O)CC(c1cccc(NC(=O)[C@@H](N)CC(C)C)c1)O2` (stereo partly drawn), the growth was 99% (inactive).
With `CN1CCN(/C(=N\c2sc(-c3ccccc3)nc2-c2ccccc2)c2ccccc2)CC1`, the growth is 97.1% (inactive).
Regarding `Cc1ccc(-c2nnc3ccc(N/N=C/c4ccccc4)nn23)cc1`, the growth is 88.5% (inactive).
Next, `COc1ccc(C(=O)/C=C/c2ccccc2Br)cc1S(N)(=O)=O`: -18.7% (active); `CC1=C(C(=O)OCc2ccccc2)C(c2c(O)cc(O)cc2O)n2c(nc3ccccc32)N1` (stereo not drawn): 47.8% (inactive).
The figure for `CCCCc1c(Nn2cnnn2)no[n+]1[O-]` is 81.6% (inactive); for `CC(C)CSc1nc(NCCc2c[nH]c3ccccc23)c(C#N)c(-c2ccc(Cl)cc2)n1` it is 49.3% (inactive).
Next, `CN1CCc2c(sc3ncnc(N/N=C/c4ccc(Cl)cc4Cl)c23)C1`: 27.1% (inactive); `N#Cc1c(-c2ccc(Br)cc2)nc2n[nH]c(-c3ccc(Br)cc3)c2c1-c1ccc(F)cc1`: 87.9% (inactive).
With `CC(=O)OC[C@@]1(C)C2CC[C@]3(C)C(CC=C4C5CC(C)(C)CC[C@]5(C(=O)Nc5ccc(F)cc5)CC[C@]43C)[C@@]2(C)C[C@@H](OC(C)=O)[C@@H]1OC(C)=O` (stereo partly drawn), the growth was 41.3% (inactive).
Next, `NS(=O)(=O)c1ccc(N=Nc2c(O)n(CC(=O)Nc3ccccc3Cl)c3ccccc23)cc1`: 17.6% (inactive); `CCCCNC(=S)Nc1ccc(OCc2nc3ccccc3[nH]2)cc1`: 69.5% (inactive); `Cc1cc2nc3c4ccccc4n(CCCN(C)C)c3nc2cc1C`: -0.831% (active).
For the compound `COc1cc2c(c(OC)c1OC)C(=O)CC(c1cccc(NC(=O)c3cc(NC(=O)[C@@H](N)CO)ccc3C)c1)O2` (stereo partly drawn), the growth is 108% (inactive).
The figure for `CC(=O)OC[C@@]1(C)C2CC[C@]3(C)C(CC=C4C5CC(C)(C)CC[C@]5(C(=O)Nc5ccc(C)cc5)CC[C@]43C)[C@@]2(C)C[C@@H](OC(C)=O)[C@@H]1OC(C)=O` (stereo partly drawn) is 44.4% (inactive); for `Cc1ccc(C(=O)CSc2nc3ccc(F)cc3c(=O)n2-c2ccc(Cl)cc2)cc1` it is -17.1% (active).
Next, `COc1ccc(-c2ccnc(SCc3cc4cc(Cl)ccc4[nH]c3=O)n2)cc1`: -17.3% (active); `COc1cc(-c2ccc(/C=N/NC(=O)c3[nH]c4ccc(Br)cc4c3-c3ccccc3)o2)cc(OC)c1OC`: 62.6% (inactive).
Next, `CC1=C(C(=O)OC(C)C)C(c2cccc(O)c2)NC(=S)N1` (stereo not drawn): 95.9% (inactive); `COc1cccc(COc2ccc(NC(=O)Nc3ccc(Cl)c(C(F)(F)F)c3)cc2)c1`: 34.3% (inactive); `COc1ccc(C(=O)Nc2n[nH]c(Nc3ccccc3)c2C#N)cc1`: 124% (inactive).
Regarding `O=C(c1ccc(OCCN2CCOCC2)cc1)C1[C@H](c2ccc(Cl)cc2)[C@@H](c2ccccc2)NC12C(=O)Nc1ccc(Cl)cc12` (stereo partly drawn), the growth was 67.7% (inactive).
Next, `O=C(N=Nc1c(O)[nH]c2ccc([N+](=O)[O-])cc12)c1ccc2nc(-c3ccccc3)[nH]c2c1`: 100% (inactive); `CCN(CC)C(=O)N/C(N)=N/c1nc2ccccc2s1`: 68.9% (inactive).
The figure for `Nc1nnc(-c2c[nH]c3ncc(Br)cc23)c(-c2c[nH]c3ccc(F)cc23)n1` is 46.6% (inactive).
Next, `O=C(COc1ccc(NC(=O)Nc2ccccc2)cc1)N=Nc1c(O)[nH]c2ccc([N+](=O)[O-])cc12`: 24.5% (inactive).
Turning to `CC(=O)Nc1ccc(-n2cnc3cc(-c4ccc(O)cc4)ccc32)cc1C(F)(F)F`, the growth was 34.4% (inactive).
On to `CN(C)CCn1c2ccccc2c2nc3cc4ccccc4cc3nc21`, for which the growth is 38.3% (inactive).
Next, `COc1cc2oc(-c3cccc(C(=O)Nc4cccc([N+](=O)[O-])c4)c3)cc(=O)c2c(OC)c1OC`: -13.4% (active); `Cc1cccc(NC(=O)[C@]23CCC(C)(C)CC2C2=CCC4[C@@]5(C)C[C@@H](O)[C@H](O)[C@@](C)(CO)C5CC[C@@]4(C)[C@]2(C)CC3)c1` (stereo partly drawn): 50.9% (inactive).
Regarding `O=C(/C=C/c1cccc(OCc2ccccc2)c1)c1nc2ccccc2[nH]1`, the growth was 50.5% (inactive).
The figure for `COc1ccc(N2N=C(c3ccc4c(c3)OCO4)CC2c2cccc(NC(=O)CCNS(=O)(=O)c3ccc(Cl)cc3)c2)cc1` (stereo not drawn) is 50.2% (inactive); for `CN(C)c1ccnc(CNCCSC2(c3ccccc3)c3ccccc3C=Cc3ccccc32)c1` it is 9.26% (active); for `CC1=C(C(=O)c2ccccc2)C(c2ccc(-n3cncn3)cc2)n2c(nc3ccccc32)N1` (stereo not drawn) it is 71.5% (inactive).
Next, `Cc1cnc(C(=O)NNc2nc3cc(F)ccc3n3c(C(=O)N4CC5CC(C4)N5)ccc23)cn1`: 59.3% (inactive); `CN(C)CCCNC(=O)c1cc(NC(=O)c2cc(NC(=O)c3ccc(C#Cc4ccccc4)cc3)cn2C)cn1C`: 8.16% (active); `N/C(=N\N=C\c1ccc([N+](=O)[O-])cc1)c1c(N)nc(=S)[nH]c1-c1ccc(Cl)cc1Cl`: 57% (inactive).
Next, `C=C1CCC2C3(C)COC(c4cccc(F)c4)OC3CCC2(C)C1C/C=C1/C(=O)OCC1O` (stereo not drawn): 22.6% (inactive).

These data come from PubChem BioAssay (NCI).
